The source of these data is PubChem BioAssay (NCATS).

Records with an inconclusive call do not appear. Calls of active or inactive are those of the source. The call rests on the fitted dose curve; in most records, active means well fitted curve in the direction sought with a large enough effect; inconclusive means small, poorly fitted or top-dose-only effect, or another doubt; inactive means no such curve, though single readings can be large; an effect the other way counts as inactive or inconclusive.

Test [1] can be described thus: qHTS of pediatric cancer cell lines to identify multiple opportunities for drug repurposing: Primary screen for Saos-2 cells (AID 1347097). Further: nearly all actives have a fitted effect of over 40% in size. Further: potency means the concentration at half of the fitted maximal effect. In a few lines:
(§1)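 Primary screen of approved and investigational compounds on cells in growth media at 37 degrees C, 5% CO2. MIPE set at 11-point and NPC set at 8-point dilutions; viability scored by ATP-based luminescence at 48 hours.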
In general terms: qHTS replaces the single test concentration by a dilution series.

The nature of test [2]: qHTS of pediatric cancer cell lines to identify multiple opportunities for drug repurposing: Primary screen for NB1643 cells (AID 1347099). Further: nearly all actives have a fitted effect of over 50% in size. Further: potency means the concentration at half of the fitted maximal effect. In a few lines: as §1
A short description of test [3]: qHTS of pediatric cancer cell lines to identify multiple opportunities for drug repurposing: Primary screen for BT-12 cells (AID 1347101). Further: nearly all actives have a fitted effect of over 25% in size. Further: potency means the concentration at half of the fitted maximal effect. The essentials: (§2)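 Cells (500-1,000/well) rested 5 h, then received compounds for 48 h; metabolically active cells were measured by CellTiter-Glo luminescence. Final concentrations spanned up to 46 µM (MIPE, 11-point) or 0.59 nM-46 µM (NPC, 8-point) in primary screens, 11-point in follow-ups.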

Test [4] can be described thus: qHTS of pediatric cancer cell lines to identify multiple opportunities for drug repurposing: Primary screen for OHS-50 cells (AID 1347103). Further: nearly all actives have a fitted effect of over 40% in size. Further: potency means the concentration at half of the fitted maximal effect. In a few lines:
as §2

A short description of test [5]: qHTS of pediatric cancer cell lines to identify multiple opportunities for drug repurposing: Primary screen for RD cells (AID 1347104). Further: nearly all actives have a fitted effect of over 55% in size. Further: potency means the concentration at half of the fitted maximal effect. In a few lines:
as §1

Test [6] in a line: qHTS of pediatric cancer cell lines to identify multiple opportunities for drug repurposing: Primary screen for MG 63 (6-TG R) cells (AID 1347105). Further: nearly all actives have a fitted effect of over 50% in size. Further: potency means the concentration at half of the fitted maximal effect. In a few lines:
as §1

The nature of test [7]: qHTS of pediatric cancer cell lines to identify multiple opportunities for drug repurposing: Primary screen for Rh30 cells (AID 1347107). Further: nearly all actives have a fitted effect of over 75% in size. Further: potency means the concentration at half of the fitted maximal effect. In a few lines: as §2
Test [8] can be described thus: qHTS of pediatric cancer cell lines to identify multiple opportunities for drug repurposing: Primary screen for Rh41 cells (AID 1347108). Further: nearly all actives have a fitted effect of over 70% in size. Further: potency means the concentration at half of the fitted maximal effect. The essentials:
as §1

The nature of test [9]: qHTS of pediatric cancer cell lines to identify multiple opportunities for drug repurposing: Primary screen for LAN-5 cells (AID 1347100). Further: potency means the concentration at half of the fitted maximal effect. The essentials: as §2
The nature of test [10]: qHTS of pediatric cancer cell lines to identify multiple opportunities for drug repurposing: Confirmatory screen for A673 cells (AID 1347110).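 Further: cells exposed to compound for 48 h before the viability read; nearly all actives have a fitted effect of over 65% in size.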 Further: potency means the concentration at half of the fitted maximal effect. The essentials: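 A673 cells at 500-1,000 cells/well were dosed 5 h after plating, in dilution series up to 46 uM final; primary runs used 8 or 11 points and confirmatory runs used 11 points. Viability was read by CellTiter-Glo luminescence after 48 h, against DMSO and 2.3 uM bortezomib controls.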

Test [11] in a line: qHTS of pediatric cancer cell lines to identify multiple opportunities for drug repurposing: Confirmatory screen for SK-N-MC cells (AID 1347111).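 Further: cells exposed to compound for 48 h before the readout; nearly all actives have a fitted effect of over 70% in size.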 Further: potency means the concentration at half of the fitted maximal effect. The essentials: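 Seed 500-1,000 cells/well; rest 5 h at 37 degrees C. Pin-transfer compounds, 11-point titration. Incubate 48 h. Add CellTiter-Glo, 15 min RT, read luminescence.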
Test [12] is described as follows: qHTS of pediatric cancer cell lines to identify multiple opportunities for drug repurposing: Confirmatory screen for DAOY cells (AID 1347114). Further: nearly all actives have a fitted effect of over 65% in size. Further: potency means the concentration at half of the fitted maximal effect. The essentials:
(§3)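 Viability measured as metabolically active cells via CellTiter-Glo luminescence following 48 hours of compound exposure, 11-point dilutions in confirmatory testing. 500-1,000 cells/well plated 5 hours before dosing; controls were DMSO and 2.3 µM bortezomib.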

Test [13] is described as follows: qHTS of pediatric cancer cell lines to identify multiple opportunities for drug repurposing: Confirmatory screen for NB-EBc1 cells (AID 1347115).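 Further: cells exposed to compound for 48 h before the viability read; nearly all actives have a fitted effect of over 45% in size.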 Further: potency means the concentration at half of the fitted maximal effect. The essentials: as §2
Test [14] in a line: qHTS of pediatric cancer cell lines to identify multiple opportunities for drug repurposing: Confirmatory screen for SJ-GBM2 cells (AID 1347116). Further: potency means the concentration at half of the fitted maximal effect; nearly all actives have a fitted effect of over 60% in size. In a few lines: as §3
Test [15] in a line: qHTS of pediatric cancer cell lines to identify multiple opportunities for drug repurposing: Primary screen for Rh18 cells (AID 1347102). Further: nearly all actives have a fitted effect of over 65% in size. Further: potency means the concentration at half of the fitted maximal effect. The essentials:
as §2

Test [16] is described as follows: qHTS of pediatric cancer cell lines to identify multiple opportunities for drug repurposing: Primary screen for control Hh wild type fibroblast cells (AID 1347106).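 Further: series mostly up to about 46 µM; a drop in luminescence marks cytotoxicity and a rise apparent proliferation; nearly all actives have a fitted effect of over 55% in size.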 The essentials:
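Viability after 48 h compound treatment at 37C, 500-1,000 cells/well, read as ATP luminescence with CellTiter-Glo. Primary screens used 11-point (MIPE, 0.78 nM-46 µM) or 8-point (NPC, 0.59 nM-46 µM) final concentrations; follow-up screens used 11-point dilutions.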

A short description of test [17]: qHTS of pediatric cancer cell lines to identify multiple opportunities for drug repurposing: Confirmatory screen for LAN-5 cells (AID 1347113). Further: nearly all actives have a fitted effect of over 65% in size. Further: potency means the concentration at half of the fitted maximal effect. In a few lines: as §2
Test [18] is described as follows: qHTS of pediatric cancer cell lines to identify multiple opportunities for drug repurposing: Confirmatory screen for NB1643 cells (AID 1347109). Further: nearly all actives have a fitted effect of over 45% in size. Further: potency means the concentration at half of the fitted maximal effect. The essentials: as §2
A short description of test [19]: qHTS of pediatric cancer cell lines to identify multiple opportunities for drug repurposing: Confirmatory screen for BT-12 cells (AID 1347112). Further: nearly all actives have a fitted effect of over 55% in size. Further: potency means the concentration at half of the fitted maximal effect. In a few lines: as §2

In the case of `NC(=O)c1c(OCc2c(F)cc(Br)cc2F)nsc1NC(=O)NCCCCN1CCCC1`, the Potency result in test [1] and in [2] was “inactive” in each case. Moreover, the Potency is 27.3 µM (active) in test [3]; 24.3 µM (active) in test [4]; 18.7 µM (active) in test [5]; 5.9 µM (active) in test [6]; 20.9 µM (active) in test [7]; 18.7 µM (active) in test [8].
With `CCC1=C[C@@H]2CN(C1)Cc1c([nH]c3ccccc13)[C@@](C(=O)OC)(c1cc3c(cc1OC)N(C)[C@@H]1[C@@](O)(C(=O)OC)[C@H](OC(C)=O)[C@]4(CC)C=CCN5CC[C@]31[C@@H]54)C2`, the Potency in test [1] was 0.0166 µM (active); in [2] it was 0.059 µM (active); in test [9], 0.0093 µM (active); in test [3], 0.0769 µM (active); in test [4], 0.0432 µM (active); in test [5], 0.0187 µM (active). In addition, the Potency is 0.329 µM (active) in test [10], 5.22 µM (active) in test [11], 0.657 µM (active) in [12] and 5.22 µM (active) in [14]. The Potency result in [7] and in test [13] was “inactive” in each case.
As to `NCC(=O)Nc1ccc(-n2nc(C(F)(F)F)cc2-c2ccc3c(ccc4ccccc43)c2)cc1`, the Potency is 26.4 µM (active) in test [1]; 18.7 µM (active) in [2]; 23.5 µM (active) in [9]; 24.3 µM (active) in test [3]; 26.4 µM (active) in test [15]; 30.6 µM (active) in [4]. Also, the Potency in [5] is 16.6 µM (active); in test [10], 11.7 µM (active); in [11], 0.329 µM (active); in [17] it was 2.93 µM (active); in test [13], 7.37 µM (active); in test [14], 3.29 µM (active). Further, the Potency entry in test [16] is “inactive”.
In the case of `CCOC(=O)C1=C(C)NC2=C(C(=O)CC(C)(C)C2)C1c1ccc(-c2ccccc2)cc1` (centres undefined), the Potency is 3.32 µM (active) in test [1]; 24.3 µM (active) in test [3]; 16.6 µM (active) in [15]; 16.6 µM (active) in [5]; 14.8 µM (active) in test [6]; 18.7 µM (active) in [8]. Further, the Potency result in test [16] is “inactive”.
Consider `O=C(Nc1nc2cccc(-c3ccc(CN4CCS(=O)(=O)CC4)cc3)n2n1)C1CC1`, for which the Potency in test [1] is 18.7 µM (active); in test [2], 10.5 µM (active); in [3] it was 27.3 µM (active); in [5], 18.7 µM (active); in test [6], 23.5 µM (active). Further, in [16], the Potency entry was “inactive”.
For `COc1c(OCCCN2CCOCC2)ccc2c3n(c(=NC(=O)c4cnc(N)nc4)nc12)CCN3`, the Potency in test [1] is 0.0512 µM (active); in test [9] it was 0.407 µM (active); in [15], 0.0812 µM (active); in test [4], 0.0211 µM (active); in test [5], 0.0724 µM (active); in [6], 0.0407 µM (active). The Potency was 0.102 µM (active) in test [8]; 2.29 µM (active) in [18]; 1.02 µM (active) in test [10]; 1.02 µM (active) in test [11]; 0.644 µM (active) in test [17]; 2.57 µM (active) in [13]. Besides, the Potency in test [14] was 2.04 µM (active). Besides, the Potency result in [16], in [19] and in test [12] was “inactive” each time.
As for `CC1(O)CC(c2nc(-c3ccc4ccc(-c5ccccc5)nc4c3)c3c(N)nccn23)C1` (centres undefined), the Potency in test [1] was 0.935 µM (active); in [2], 2.09 µM (active); in test [9], 0.418 µM (active); in test [3] it was 17.2 µM (active); in [4], 0.544 µM (active); in test [5], 0.59 µM (active). Further, the Potency in test [8] is 0.935 µM (active). Also, the Potency result in [16] was “inactive”.
As for `CS(=O)(=O)N1CCN(Cc2cc3nc(-c4cccc5[nH]ncc45)nc(N4CCOCC4)c3s2)CC1`, the Potency in test [1] was 0.0526 µM (active); in test [2] it was 0.833 µM (active); in test [9], 1.05 µM (active); in test [15], 1.32 µM (active); in test [4], 0.0769 µM (active); in test [5], 1.05 µM (active). In addition, the Potency is 0.0935 µM (active) in [6]; 8.51 µM (active) in [18]; 3.39 µM (active) in [10]; 1.7 µM (active) in [11]; 1.91 µM (active) in test [17]; 6.03 µM (active) in [13]. Also, the Potency in test [14] was 21.4 µM (active). Also, the Potency entry in test [16] is “inactive”.
With `CCCCOc1c(C(=O)c2c(F)cc(C)cc2F)cnc2n[nH]cc12`, the Potency in test [1] is 3.72 µM (active); in test [2] it was 2.96 µM (active); in [9], 4.18 µM (active); in test [3] it was 6.11 µM (active); in test [4], 5.44 µM (active); in test [5], 18.7 µM (active). The Potency in test [6] is 11.8 µM (active); in [8], 18.7 µM (active). The Potency entry in [15] and in [7] was “inactive” throughout.
With `CCNC(=O)Nc1ccc2ncc(Nc3ccc(C)cc3)nc2n1`, the Potency was 18.7 µM (active) in test [1], 0.935 µM (active) in test [9] and 24.3 µM (active) in test [4]. The Potency result in test [16], in [18], in test [10], in test [11], in test [19] and in test [17] was “inactive” throughout. The Potency entry in [12] and in [13] was “inactive” in each case.
On to `Cc1ccc2nc(NC(=O)CSc3nc4c(c(=O)n3-c3ccccc3)SCC4)sc2c1`, for which the Potency in [1] is 14.8 µM (active); in test [9], 14.8 µM (active); in test [3] it was 5.44 µM (active); in test [4], 13.7 µM (active); in test [8] it was 14.8 µM (active); in test [11], 11.7 µM (active). For the same compound, the Potency was 3.29 µM (active) in [19] and 7.37 µM (active) in test [12].
On to `Cn1c(CNc2ccc(C(=N)N)cc2)nc2cc(C(=O)N(CCC(=O)O)c3ccccn3)ccc21`, for which the Potency entry in [1], in [9], in [3], in test [15], in test [4] and in test [5] was “inactive” in each case. The Potency entry in test [6], in [16], in test [7] and in test [8] was “inactive” in each case.
For the compound `C[C@@H]1CN(CC(=O)Nc2ccc3c(c2)Cc2cccc(-c4cc(=O)cc(N5CCOCC5)o4)c2S3)C[C@H](C)O1`, the Potency in test [1] is 10.5 µM (active); in test [9], 18.7 µM (active); in test [15], 18.7 µM (active). In addition, the Potency entry in test [16] was “inactive”.
With `COC(=O)C1=C(C)NC(C)=C(C(=O)OCCN2CCN(C(c3ccccc3)c3ccccc3)CC2)C1c1cccc([N+](=O)[O-])c1` (centres undefined), the Potency in test [1] was 13.3 µM (active); in test [2], 16.8 µM (active); in test [15], 16.8 µM (active). Further, the Potency entry in test [6], in [16] and in test [7] was “inactive” in each case.
Consider `Cc1cn2cc(C(=O)N(C)CCO)cc(N[C@@H]3CCOc4cccc(C)c43)c2n1`, for which the Potency entry in test [1], in test [2], in [9], in [3], in [15] and in test [4] was “inactive” each time. Moreover, the Potency entry in test [5], in test [6], in [16], in test [7] and in test [8] was “inactive” each time.
